The test system of one test is AAK1. Set-up: species or system human, MV4-11 + K-562 + COLO205 + SK-N-BE2 + OVCAR-8. Conditions: read-out: apparent Kd, compound concentrations: 100 nM and 1000 nM (sheet 'Samples'), n = 1.
The test system of a further test is CLK1. Also noted: species or system human, MV4-11 + K-562 + COLO205 + SK-N-BE2 + OVCAR-8. Conditions: read-out: apparent Kd, n = 1.
The subject of the next test is CLK4. Set-up: species or system human, MV4-11 + K-562 + COLO205 + SK-N-BE2 + OVCAR-8. Conditions: read-out: apparent Kd, n = 1.
Another test relates to CSNK2A1;CSNK2A3. Also noted: species or system human, MV4-11 + K-562 + COLO205 + SK-N-BE2 + OVCAR-8. The conditions noted are these: read-out: apparent Kd, n = 1.
A further test has as its system CSNK2A2. Also noted: species or system human, MV4-11 + K-562 + COLO205 + SK-N-BE2 + OVCAR-8. The conditions noted are these: read-out: apparent Kd, n = 1.
The target in a further test is Q6ZSR9 (human, UniProt Q6ZSR9). Set-up: species or system MV4-11 + K-562 + COLO205 + SK-N-BE2 + OVCAR-8. The conditions noted are these: read-out: apparent Kd, n = 1.
Chain of Q6ZSR9 (Q6ZSR9 whole entry, looked up): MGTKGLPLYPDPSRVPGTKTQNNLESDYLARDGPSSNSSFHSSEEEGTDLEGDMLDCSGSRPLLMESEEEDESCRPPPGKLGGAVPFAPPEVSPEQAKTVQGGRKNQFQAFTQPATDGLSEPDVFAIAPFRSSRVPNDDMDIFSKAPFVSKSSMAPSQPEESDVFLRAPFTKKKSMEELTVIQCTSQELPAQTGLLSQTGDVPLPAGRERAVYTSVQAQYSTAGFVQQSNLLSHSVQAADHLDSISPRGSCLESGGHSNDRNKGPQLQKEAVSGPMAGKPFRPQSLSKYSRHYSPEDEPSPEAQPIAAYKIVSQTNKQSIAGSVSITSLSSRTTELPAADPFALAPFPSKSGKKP
The next test has as its system ABL1. Set-up: species or system human, MV4-11 + K-562 + COLO205 + SK-N-BE2 + OVCAR-8. The conditions noted are these: read-out: apparent Kd, n = 1.
The subject of a further test is ABL2. Set-up: species or system human, MV4-11 + K-562 + COLO205 + SK-N-BE2 + OVCAR-8. Conditions: read-out: apparent Kd, n = 1.
The subject of another test is BCR. Also noted: species or system human, MV4-11 + K-562 + COLO205 + SK-N-BE2 + OVCAR-8. Conditions: read-out: apparent Kd, n = 1.
In another test the test system is FYN. Also noted: species or system human, MV4-11 + K-562 + COLO205 + SK-N-BE2 + OVCAR-8. Conditions: read-out: apparent Kd, compound concentrations: 100 nM and 1000 nM (sheet 'Samples'), n = 1.
For a further test, the system named is HCK. Also noted: species or system human, MV4-11 + K-562 + COLO205 + SK-N-BE2 + OVCAR-8. The conditions noted are these: read-out: apparent Kd, compound concentrations: 100 nM and 1000 nM (sheet 'Samples'), n = 1.
The subject of a further test is LCK. Set-up: species or system human, MV4-11 + K-562 + COLO205 + SK-N-BE2 + OVCAR-8. The conditions noted are these: read-out: apparent Kd, compound concentrations: 100 nM and 1000 nM (sheet 'Samples'), n = 1.
The test system of the next test is PTK6. Also noted: species or system human, MV4-11 + K-562 + COLO205 + SK-N-BE2 + OVCAR-8. The conditions noted are these: read-out: apparent Kd, compound concentrations: 100 nM and 1000 nM (sheet 'Samples'), n = 1.
In another test the test system is RET. Set-up: species or system human, MV4-11 + K-562 + COLO205 + SK-N-BE2 + OVCAR-8. Conditions: read-out: apparent Kd, n = 1.
In the next test the test system is RIPK2. Also noted: species or system human, MV4-11 + K-562 + COLO205 + SK-N-BE2 + OVCAR-8. The conditions noted are these: read-out: apparent Kd, compound concentrations: 100 nM and 1000 nM (sheet 'Samples'), n = 1.
The next test deals with YES1. Also noted: species or system human, MV4-11 + K-562 + COLO205 + SK-N-BE2 + OVCAR-8. Conditions: read-out: apparent Kd, compound concentrations: 100 nM and 1000 nM (sheet 'Samples'), n = 1.
The test system of another test is GAK. Also noted: species or system human, MV4-11 + K-562 + COLO205 + SK-N-BE2 + OVCAR-8. The conditions noted are these: read-out: apparent Kd, n = 1.
For a further test, the system named is RIPK3. Set-up: species or system human, MV4-11 + K-562 + COLO205 + SK-N-BE2 + OVCAR-8. Conditions: read-out: apparent Kd, compound concentrations: 100 nM and 1000 nM (sheet 'Samples'), n = 1.
Another test has as its system FRK. Also noted: species or system human, MV4-11 + K-562 + COLO205 + SK-N-BE2 + OVCAR-8. Conditions: read-out: apparent Kd; compound concentrations: 100 nM and 1000 nM (sheet 'Samples'), CATDS: 2.1087873700944799E-2; n = 1.
Where [1] appears, read: compound concentrations:100 nM and 1000 nM (sheet 'Samples').

Molecules are shown by their SMILES. Like-named read-outs stand apart in the source and are kept apart here.

With `O=C1N=C(NCCc2ccccc2F)S/C1=C\c1ccc2ncccc2c1` [RO4498483-000], the potency estimated from few doses is 957 nM with AAK1 (CATDS: 8.5407630700809506E-2); 347 nM in the test on CLK1 (compound concentrations: 100 nM and 1000 nM (sheet 'Samples'), CATDS: 0.138137656029612); 675 nM in the test on CLK4 (compound concentrations: 100 nM and 1000 nM (sheet 'Samples'), CATDS: 9.8466136533641502E-2); 295 nM in the test with CSNK2A1;CSNK2A3 (compound concentrations: 100 nM and 1000 nM (sheet 'Samples'), CATDS: 0.15223513812582401); 306 nM with CSNK2A2 (compound concentrations: 100 nM and 1000 nM (sheet 'Samples'), CATDS: 0.14884656797599799); 1100 nM in the test with Q6ZSR9 (compound concentrations: 100 nM and 1000 nM (sheet 'Samples'), CATDS: 8.1205084555915505E-2).
On to `CN1C(=O)c2ccccc2N(C)c2nc(Nc3cnn(C4CCNCC4)c3)ncc21` [XMD-17-51], for which the potency estimated from few doses is 152 nM with ABL1 (compound concentrations: 100 nM and 1000 nM (sheet 'Samples'), CATDS: 3.0247523924653401E-2); 429 nM with ABL2 (compound concentrations: 100 nM and 1000 nM (sheet 'Samples'), CATDS: 2.0369269177780699E-2); 32.4 nM with BCR (compound concentrations: 100 nM and 1000 nM (sheet 'Samples'), CATDS: 6.3621758322441394E-2); 1140 nM with FYN (CATDS: 1.52897278360091E-2); 1000 nM with HCK (CATDS: 1.5765780158237999E-2); 418 nM with LCK (CATDS: 2.0561496325198901E-2). The potency estimated from few doses in the test with PTK6 (CATDS: 1.5181861275826099E-2) is 1170 nM; with RET (compound concentrations: 100 nM and 1000 nM (sheet 'Samples'), CATDS: 5.3896447188978902E-2) it was 44.2 nM; with RIPK2 (CATDS: 1.9176534260091301E-2), 514 nM; in the test with YES1 (CATDS: 2.1066601667733099E-2), 389 nM.
For `O=C1N=C(NCc2ccccc2)S/C1=C\c1ccc2ncccc2c1` [RO4442080-000], the potency estimated from few doses in the test on AAK1 (CATDS: 8.89289230622759E-2) is 1380 nM; in the test on CLK1 (compound concentrations: 100 nM and 1000 nM (sheet 'Samples'), CATDS: 0.13842928601840401), 521 nM; in the test with CLK4 (compound concentrations: 100 nM and 1000 nM (sheet 'Samples'), CATDS: 0.11834941417905), 701 nM; in the test on CSNK2A1;CSNK2A3 (compound concentrations: 100 nM and 1000 nM (sheet 'Samples'), CATDS: 0.15313565978355501), 438 nM; with CSNK2A2 (compound concentrations: 100 nM and 1000 nM (sheet 'Samples'), CATDS: 0.175887275734743) it was 351 nM; in the test with Q6ZSR9 (compound concentrations: 100 nM and 1000 nM (sheet 'Samples'), CATDS: 0.110093670656788), 815 nM.
With `CNC1=NC(=O)/C(=C/c2ccc3ncccc3c2)S1` [RO4595949-000], the potency estimated from few doses in the test on AAK1 (CATDS: 6.4601129134093493E-2) is 737 nM; with CLK1 (compound concentrations: 100 nM and 1000 nM (sheet 'Samples'), CATDS: 0.21110804330204799), 68.5 nM; in the test on CLK4 (compound concentrations: 100 nM and 1000 nM (sheet 'Samples'), CATDS: 7.8220573800827503E-2), 429 nM; in the test on CSNK2A1;CSNK2A3 (compound concentrations: 100 nM and 1000 nM (sheet 'Samples'), CATDS: 0.13596728585800399) it was 136 nM; in the test on CSNK2A2 (compound concentrations: 100 nM and 1000 nM (sheet 'Samples'), CATDS: 0.13149975380310699), 144 nM; with Q6ZSR9 (compound concentrations: 100 nM and 1000 nM (sheet 'Samples'), CATDS: 0.14278895493122401), 125 nM.
Regarding `COc1cc(/C=N/Nc2ncnc3[nH]ncc23)ccc1O` [GW578748X], the potency estimated from few doses in the test with ABL1 (setting [1]) is 1250 nM; in the test on BCR (setting [1]), 678 nM; with CLK1 (setting [1]), 1370 nM; in the test with CLK4 (setting [1]), 401 nM; with CSNK2A1;CSNK2A3 (setting [1]) it was 384 nM; in the test on CSNK2A2 (setting [1]) it was 376 nM. Also, the potency estimated from few doses with RET (setting [1]) is 494 nM.
For the molecule `COc1cc2ncn(-c3cc(OCCCc4ccccc4)c(C(N)=O)s3)c2cc1OC` [GSK205189A], the potency estimated from few doses with ABL2 (setting [1]) is 956 nM; with CLK1 (setting [1]) it was 105 nM; in the test on CLK4 (setting [1]) it was 1340 nM; in the test with GAK (setting [1]) it was 663 nM; in the test with Q6ZSR9 (setting [1]), 1480 nM.
Take `CN1CCN(Cc2cccc(-c3ccc4c(Nc5ccc(Oc6ccccc6)cc5)ccnc4c3)c2)CC1` [GW578342X]: the potency estimated from few doses is 1560 nM in the test on ABL1 (compound concentrations: 100 nM and 1000 nM (sheet 'Samples'), CATDS: 7.7551536280391298E-2); 115 nM with HCK (CATDS: 0.21487500019283201); 1190 nM in the test on LCK (CATDS: 8.3289760013849606E-2); 1600 nM in the test with PTK6 (CATDS: 7.71683723921405E-2); 177 nM in the test on RIPK2 (CATDS: 0.17287191269560401); 638 nM in the test with RIPK3 (CATDS: 0.10117998061927). The potency estimated from few doses in the test with YES1 (CATDS: 0.46544607401261401) is 32.3 nM.
Take `CN(C)Cc1ccc(-c2ccc3c(Nc4ccc(Oc5ccccn5)cc4)ccnc3c2)o1` [GW567148X]: the potency estimated from few doses was 474 nM with ABL1 (compound concentrations: 100 nM and 1000 nM (sheet 'Samples'), CATDS: 2.6696820742308999E-2); 716 nM in the test on ABL2 (compound concentrations: 100 nM and 1000 nM (sheet 'Samples'), CATDS: 2.2474655179730001E-2); 671 nM in the test on BCR (compound concentrations: 100 nM and 1000 nM (sheet 'Samples'), CATDS: 2.3050499166144999E-2); 1550 nM with CLK1 (compound concentrations: 100 nM and 1000 nM (sheet 'Samples'), CATDS: 1.75413407111282E-2); 850 nM in the test with FRK; 385 nM with FYN (CATDS: 2.9409133210556101E-2). The potency estimated from few doses in the test on GAK (compound concentrations: 100 nM and 1000 nM (sheet 'Samples'), CATDS: 2.37556853543167E-2) is 622 nM; in the test on HCK (CATDS: 0.14804740289448201), 30.7 nM; in the test with LCK (CATDS: 3.1046843535100802E-2) it was 345 nM; in the test with PTK6 (CATDS: 5.2806540733476098E-2), 134 nM; in the test with RIPK2 (CATDS: 9.2431358445575804E-2), 57.7 nM; in the test with RIPK3 (CATDS: 2.29584105489756E-2), 678 nM. Also, in the test on YES1 (CATDS: 6.4400674253028201E-2), the potency estimated from few doses was 97.8 nM.

The values above are taken from article PMC11062922 (Nature Chemical Biology, 2023).
